Screen size: about 96,000 compounds; about 100 (0.1%) were called active. For the sample, actives were picked, then their nearest neighbours and some compounds at random. Results with a measured potency or affinity are listed apart. Unmarked numbers belong to inactive results.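 Rule for the calls: active = displacement above 50% at 20 µM plus a fluorescence interference ratio under 1.5; inactive = the rest.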
These molecules were tested against Bcl-2-like protein 10 (Homo sapiens) (UniProt Q9HD36) (assay: Bcl-B/TR3 peptide binding disruption – biochemical, fluorescence polarization, FITC-TR3 peptide, selectivity assay for Bfl-1 inhibitor project, primary screen (AID 748;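 note: plate controls were wells without compound for no effect and wells lacking Bcl-B protein for full effect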)). Conditions: FP displacement of FITC-TR3 peptide from Bcl-B; at 20 µM; hits give high values.

Point of comparison: `CCn1c(SCC(=O)OC)nc2sc3c(c2c1=O)CCC3`, displacement 46.6%. Against it:
- COC(=O)CSc1nc2sc3c(c2c(=O)n1C1CCCCC1)CCN(C)C3 — lower, -62.9%
- COC(=O)CSc1nc2sc3c(c2c(=O)n1-c1ccccc1)CCN(C)C3 — lower, 4.6%
- CCn1c(NN)nc2sc3c(c2c1=O)CCC3 — lower, -124%
- CCn1c(SCC(N)=O)nc2sc3c(c2c1=O)CCCC3 — lower, 1.5%
- CCn1c(SCC(=O)N2CCOCC2)nc2sc3c(c2c1=O)CCCC3 — lower, 4%
- Cc1ccc2cccc(SCC(=O)N3CCOCC3)c2n1 — lower, 1.9%
- O=C1CC(C(=O)O)S/C(=N\NC(=O)c2ccccc2)N1 (stereo not drawn) — lower, 0%
- CC(C)n1c(SCCCc2ccccc2)nc2c1c(=O)[nH]c(=O)n2C — lower, -3.8%
- COc1ccccc1NC(=O)Cc1noc(CSc2cccc[n+]2[O-])n1 — lower, -8.6%
- CC(C)(C)c1nnc2sc(SCCN3C(=O)c4ccccc4C3=O)nn2c1=O — lower, 2.7%
- COc1ccc(OC)c(C2=NO[C@@H]3C(=O)N(c4cc(Cl)ccc4OC)C(=O)[C@H]23)c1 — lower, 6%
- COc1ccc(Cl)cc1N1C(=O)[C@@H]2C(c3cccc(OC)c3OC)=NO[C@@H]2C1=O — lower, 8.5%
- O=c1oc2c3c4c(cc2c2c1CCC2)OCCN4CCC3 — higher, 49.8%
- CC(C)c1cc(=O)oc2c3c4c(cc12)CCCN4CCC3 — higher, 59.5%
- CCNC(=O)CN1c2cccc3cccc(c23)S1(=O)=O — lower, -6.3%
- CCOC(=O)c1cc(CC)sc1NC(=O)CCC(=O)O — lower, 1.7%
- Brc1ccc(C2Nc3cccc4cccc(c34)N2)o1 — lower, 17.6%
- O=C1NC(c2ccco2)Nc2ccccc21 (stereo not drawn) — lower, -1.7%
- COC(=O)c1ccc(Oc2c(C(F)(F)F)oc3c(CN4CCN(C)CC4)c(O)ccc3c2=O)cc1 — lower, 4.9%
- CCOC(=O)N1CCC(NC(=O)C2CCCN(C(=O)N3CCOc4ccccc43)C2)CC1 (stereo not drawn) — lower, 3.1%
- O=C(O)c1cn[nH]c1-n1cnnn1 — lower, 0.2%
- CCCCOc1ccc(C(=O)Nc2ccc(N3CCN(C)CC3)cc2)cc1 — lower, -3.7%
- CCCC(=O)N1CCN(c2ccc(NC(=O)c3ccc(OCC)c([N+](=O)[O-])c3)cc2)CC1 — lower, -1.6%
- CCOc1ccc(C(=O)Nc2ccc(N3CCCC3)cc2)cc1 — lower, 35.5%
- Cc1ccc(OCC(=O)Nc2ccc(N3CCOCC3)cc2)cc1 — lower, 4.4%
- CC(C)Oc1ccc(C(=O)Nc2ccc(N3CCCC3)cc2)cc1 — lower, 0%
- Cc1cccc(OCCCC(=O)Nc2ccc(N3CCCCC3)cc2)c1C — lower, -5.7%
- Cc1cc(C)cc(OCC(=O)Nc2ccc(N3CCCC3)cc2)c1 — lower, 17.3%
- Cc1cccc(OCC(=O)Nc2ccc(N3CCN(S(C)(=O)=O)CC3)cc2)c1C — lower, -12.3%
- CCOc1cc(N2CCOCC2)c(OCC)cc1NC(=O)CN1C(=O)NC2(CCc3ccccc32)C1=O (stereo not drawn) — lower, -7.8%
- CCn1c(SCC(=O)Nc2ccc(S(N)(=O)=O)cc2)nnc1-c1ccccc1OC — lower, -8.3%
- CCCn1c(=O)c2c(c3ccccc31)OC(C)C(=O)N2 (stereo not drawn) — lower, 4.5%
- O=C(N/N=C/C1C(c2ccccc2)C1(Cl)Cl)c1cccc(Br)c1 (stereo not drawn) — lower, -0.4%
- CN(C)S(=O)(=O)c1ccc(C(=O)Nc2nnc(Cc3ccccc3)s2)cc1 — lower, -6.2%
- OC1CCN(c2ncnc3nc[nH]c23)CC1 — lower, 2.2%
- CCOC(=O)Cn1c(=O)oc2cc(S(=O)(=O)N3CCC(N4CCCCC4)CC3)ccc21 — lower, 10%
- Clc1ccc(Cn2ncc3c(NCCN4CCOCC4)ncnc32)cc1 — lower, -10.2%
- O=C1CCCN1c1ccc(Br)cc1 — lower, -0.3%
- Cc1c(N2C(=O)c3cccc4cccc(c34)C2=O)c(=O)n(-c2ccccc2)n1C — lower, -13.8%
- Cc1c(N2C(=O)c3ccccc3C2=O)c(=O)n(-c2ccccc2)n1C — lower, 3.3%
- Cc1ccsc1/C=N/n1cnc2sc(C)c(C)c2c1=O — lower, -9.7%
- CC(=O)N1CCN(S(=O)(=O)c2ccc(S(=O)(=O)NC3CC3)cc2)CC1 — lower, -5.1%
- CC(C)(C)C(=O)Nc1nc(C2CCCN2S(=O)(=O)c2ccc(Cl)cc2)cs1 (stereo not drawn) — lower, -7.5%
- Cc1ccc(S(=O)(=O)N2CCN(C3CCN(Cc4ccccc4)CC3)CC2)cc1 — lower, 6.6%
- Cc1cc(C(=O)O)c(C)n1-c1ccccc1 — lower, -1%
- CC(C)(C)NC(=O)c1sccc1C(=O)O — lower, -1.7%
- Cc1ccc(-c2csc(N3N=C(c4ccccc4)/C(=C\c4ccc(N(C)C)cc4)C3=O)n2)cc1 — lower, -1.8%
- CCOc1cc(/C=C2\SC(=S)N(Nc3ccccc3)C2=O)ccc1O — lower, -87.6%
- COc1cc(C2N(c3ccccn3)C(=O)C3CCCN32)cc(OC)c1OC (stereo not drawn) — lower, 6.8%
- Cc1ccc(Cl)c(OCC(=O)Nc2ccc3c(c2)OCCO3)c1 — lower, 1.3%
- O=C(O)CN(c1ccc(F)cc1)S(=O)(=O)c1ccc2c(c1)OCCO2 — lower, -1.7%
- CC(C)CN(C(=O)COC(=O)c1ccc2c(c1)NC(=O)CS2)C1CCS(=O)(=O)C1 (stereo not drawn) — lower, 8.5%
- CC(C)CN(C(=O)COC(=O)c1cc2ccccc2oc1=O)C1CCS(=O)(=O)C1 (stereo not drawn) — lower, -8.2%
- O=C(CCc1nc2ccccc2s1)OCC(=O)N1CCN(C(=O)c2ccco2)CC1 — lower, -8%
- Cn1c(=O)c2c3c(sc2n2c(SCc4ccc5c(c4)OCO5)nnc12)COC(C)(C)C3 — lower, -8.4%
- COC(=O)c1ccccc1NC(=O)c1cc2ncc(Br)cn2n1 — lower, 1.3%
- O=C(Nc1ccc(F)cc1F)c1cc2ncc(Br)cn2n1 — lower, -2.9%
- Cc1ccc(Cc2cnc(NC(=O)C3CCCO3)s2)cc1 (stereo not drawn) — lower, 0.1%
- COc1ccc(C(C)=O)c2c(O)cccc12 — lower, -7%
- COc1ccc2c3c(cccc13)N(C)N=C2C — lower, 20.3%

`Cc1c(N2C(=O)c3ccc4c5c(ccc(c35)C2=O)CC4)c(=O)n(-c2ccccc2)n1C` was tested, and the displacement was 112% (active).
`CCC1=NNc2cccc3c(OC)ccc1c23` was tested, and the displacement was 83.6% (active).

— PubChem BioAssay AID748 (Sanford-Burnham Center for Chemical Genomics, 2007)
